Usually AC50 stands for the concentration giving half of the maximal activity seen.

Three compounds from PubChem BioAssay (EPA / NIEHS) can be followed below.

Active and inactive are the calls of the source. How the source made its calls: active means hit-call score of the fitted dose curve at least 0.9, where 1 is the maximum; inactive means score below 0.9.

Common to all, as to details: mRNA level, 48 h; actives raise or lower the signal
Read-out in one experiment: CYP2C9 (gene 1559)
The experiment in a line: LTEA_HepaRG_CYP2C9: Life Technologies and Expression Analysis (LTEA) Assay for CYP2C9 using HepaRG (AID 2283484). The essentials: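 Eight-point concentration-response (highest 100 uM, half-log dilutions) in HepaRG cells for 48 h; CYP2C9 expression by qRT-PCR normalized to ACTB, GAPDH, POLR2A. Bidirectional fit, DMSO baseline.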

Read-out in the next experiment: CYP2E1 (gene 1571)
The experiment in a line: LTEA_HepaRG_CYP2E1: Life Technologies and Expression Analysis (LTEA) Assay for CYP2E1 using HepaRG (AID 2283485). The essentials:
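Assay uses 48 h exposure of HepaRG hepatic cells, eight concentrations to 100 uM. Expression of CYP2E1 is quantified by TaqMan qRT-PCR with ACTB, GAPDH and POLR2A normalization; curves fitted in both directions relative to vehicle.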

Read-out in another experiment: CYP4A11 (gene 1579)
The experiment in a line: LTEA_HepaRG_CYP4A11: Life Technologies and Expression Analysis (LTEA) Assay for CYP4A11 using HepaRG (AID 2283486). The essentials:
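CYP4A11 transcript levels were quantified by TaqMan qRT-PCR after HepaRG human liver cells were treated for 48 hours with test chemicals (top 100 uM, half-log dilutions, 0.5% DMSO). Gain or loss of signal was fitted relative to DMSO.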

Read-out in experiment [1]: Cytochrome P450 3A4 (Homo sapiens) (UniProt P08684)
The experiment in a line: LTEA_HepaRG_CYP3A4: Life Technologies and Expression Analysis (LTEA) Assay for CYP3A4 using HepaRG (AID 2283487). The essentials: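 CYP3A4 transcript measured by TaqMan qRT-PCR and normalized to three housekeeping genes after 48 h chemical exposure of human HepaRG cells. Top concentration 100 uM, half-log steps, 0.5% DMSO vehicle; gain or loss fitted against DMSO baseline.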

Read-out in experiment [2]: DNA damage-inducible transcript 3 (DDIT3), DDIT3 (gene 1649)
The experiment in a line: LTEA_HepaRG_DDIT3: Life Technologies and Expression Analysis (LTEA) Assay for DNA damage-inducible transcript 3 (DDIT3) using HepaRG (AID 2283488). In outline: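 Eight-point concentration-response (100 uM highest, half-log dilutions) in HepaRG, 48 h, duplicate wells. Endpoint: qRT-PCR mRNA, normalized (ACTB, GAPDH, POLR2A), bidirectional fitting with DMSO as baseline.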

Read-out in experiment [3]: Pro-epidermal growth factor (Homo sapiens) (UniProt P01133)
Description: LTEA_HepaRG_EGF: Life Technologies and Expression Analysis (LTEA) Assay for Epidermal growth factor (EGF) using HepaRG (AID 2283489). In outline: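 qRT-PCR readout of EGF transcript after 48 h chemical exposure of HepaRG cells; eight concentrations from 100 uM down in half-log steps, duplicate wells, 0.5% DMSO vehicle. Bidirectional curve fitting against DMSO baseline.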

Read-out in experiment [4]: Early growth response protein 1 (EGR1) transcription factor, EGR1 (gene 1958)
The experiment in a line: LTEA_HepaRG_EGR1: Life Technologies and Expression Analysis (LTEA) Assay for Early growth response protein 1 (EGR1) transcription factor using HepaRG (AID 2283490). In outline:
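EGR1 expression change in human HepaRG after 48 h chemical exposure, assessed by housekeeping-normalized qRT-PCR; concentration-response up to 100 uM, fitted in both directions against DMSO controls.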

Read-out in experiment [5]: Ezrin (EZR), EZR (gene 7430)
The experiment in a line: LTEA_HepaRG_EZR: Life Technologies and Expression Analysis (LTEA) Assay for Ezrin (EZR) using HepaRG (AID 2283491). The essentials: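 HepaRG, 48 h chemical exposure, 8-pt half-log series from 100 uM, 0.5% DMSO vehicle, duplicates. Read-out: EZR mRNA by TaqMan qRT-PCR (Fluidigm array), housekeeping-normalized; bidirectional curve fit vs DMSO baseline.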

Read-out in experiment [6]: Cytochrome P450 3A7 (Homo sapiens) (UniProt P24462)
The experiment in a line: LTEA_HepaRG_CYP3A7: Life Technologies and Expression Analysis (LTEA) Assay for CYP3A7 using HepaRG (AID 2283492). In outline:
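CYP3A7 transcript levels were read by TaqMan qRT-PCR on Fluidigm arrays after 48 h chemical exposure of human HepaRG cells, with housekeeping-gene normalisation. Eight half-log concentrations up to 100 uM in 0.5% DMSO were tested in duplicate.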

Read-out in the next experiment: CYP3A5 (gene 1577)
Description: LTEA_HepaRG_CYP3A5: Life Technologies and Expression Analysis (LTEA) Assay for CYP3A5 using HepaRG (AID 2283493). The essentials:
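Readout was CYP3A5 mRNA by qRT-PCR. HepaRG cultures were exposed for 48 h in serum-free induction medium to chemicals at up to 100 uM, and responses were fitted in both directions relative to DMSO vehicle.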

Read-out in experiment [7]: Fatty Acid-Binding Protein 1 (FABP1), FABP1 (gene 2168)
The experiment in a line: LTEA_HepaRG_FABP1: Life Technologies and Expression Analysis (LTEA) Assay for Fatty Acid-Binding Protein 1 (FABP1) using HepaRG (AID 2283494). In outline:
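Values reflect bidirectional concentration-response fitting of FABP1 mRNA change against 0.5% DMSO controls. Human HepaRG cultures received eight half-log doses (top 100 uM) for 48 h; expression quantified by TaqMan qRT-PCR with housekeeping-gene normalization.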

Read-out in experiment [8]: Cytochrome P450 4A22 (Homo sapiens) (UniProt Q5TCH4)
Description: LTEA_HepaRG_CYP4A22: Life Technologies and Expression Analysis (LTEA) Assay for Cytochrome P450 4A22 (CYP4A22) using HepaRG (AID 2283495). In outline:
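HepaRG, 48 h post-plating -> serum-free induction medium; dosed 48 h, duplicate, 8 conc. (100 uM top, half-log), 0.5% DMSO. Readout: CYP4A22 mRNA by qRT-PCR, ACTB/GAPDH/POLR2A normalization; gain/loss fit relative to DMSO.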

Read-out in experiment [9]: Cytochrome P450 7A1 (Homo sapiens) (UniProt P22680)
Description: LTEA_HepaRG_CYP7A1: Life Technologies and Expression Analysis (LTEA) Assay for Cytochrome P450 7A1 (CYP7A1) using HepaRG (AID 2283496). The essentials:
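Using 0.5% DMSO as vehicle and baseline, chemicals were tested in duplicate over an 8-point range from 100 uM on HepaRG cells for 48 h; qRT-PCR signals were normalised to ACTB, GAPDH and POLR2A.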

Read-out in experiment [10]: Glutathione S-Transferase (GSTA2), GSTA2 (gene 2939)
Description: LTEA_HepaRG_GSTA2: Life Technologies and Expression Analysis (LTEA) Assay for Glutathione S-Transferase (GSTA2) using HepaRG (AID 2283497). In outline:
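Oxidative-stress marker GSTA2 is quantified by TaqMan qRT-PCR in HepaRG cultures treated 48 h across an eight-point range to 100 uM. Expression is normalized to endogenous controls and compared with 0.5% DMSO vehicle.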

Read-out in experiment [11]: Glutamate-cysteine ligase catalytic (GCLC), GCLC (gene 2729)
The experiment in a line: LTEA_HepaRG_GCLC: Life Technologies and Expression Analysis (LTEA) Assay for Glutamate-cysteine ligase catalytic (GCLC) using HepaRG (AID 2283498). The essentials: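 Oxidative-stress marker GCLC is measured as mRNA change in human HepaRG liver cells after 48 h chemical treatment in 0.5% DMSO, eight concentrations from 100 uM. Activity is fitted bidirectionally against vehicle.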

Read-out in experiment [12]: growth arrest and DNA damage 45 (GADD45G), GADD45G (gene 10912)
The experiment in a line: LTEA_HepaRG_GADD45G: Life Technologies and Expression Analysis (LTEA) Assay for growth arrest and DNA damage 45 (GADD45G) using HepaRG (AID 2283499). In outline:
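HepaRG, 48 h exposure, top 100 uM, half-log 8-point series, 0.5% DMSO vehicle, duplicates. Readout: GADD45G transcript by qRT-PCR (Fluidigm array), housekeeping-normalised (ACTB/GAPDH/POLR2A). Bidirectional curve fit vs DMSO baseline.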

Read-out in experiment [13]: Glutamate-cysteine ligase regulatory (GCLM), GCLM (gene 2730)
Description: LTEA_HepaRG_GCLM: Life Technologies and Expression Analysis (LTEA) Assay for Glutamate-cysteine ligase regulatory (GCLM) using HepaRG (AID 2283500). In outline: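 In this multiplexed HepaRG gene-expression assay, GCLM mRNA change after 48 h treatment (8 concentrations, max 100 uM) was scored against DMSO by bidirectional curve fitting.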

Read-out in experiment [14]: Heat shock 70 kDa protein 1 (HSPA1A), gene 3303
The experiment in a line: LTEA_HepaRG_HSPA1A: Life Technologies and Expression Analysis (LTEA) Assay for Heat shock 70 kDa protein 1 (HSPA1A) using HepaRG (AID 2283502). In outline:
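An oxidative-stress marker readout: HepaRG cells treated 48 h in duplicate with an eight-point series (highest 100 uM) had HSPA1A mRNA quantified by TaqMan qRT-PCR. Activity was fitted in both directions using 0.5% DMSO as baseline.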

Read-out in experiment [15]: Hypoxia-inducible factor 1-alpha (Homo sapiens) (UniProt Q16665)
Description: LTEA_HepaRG_HIF1A: Life Technologies and Expression Analysis (LTEA) Assay for Hypoxia-inducible factor 1 (HIF1A) Trancription factor using HepaRG (AID 2283503).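 Further: HIF1A transcript by TaqMan qRT-PCR normalized to ACTB GAPDH and POLR2A.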 The essentials: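 Gain- or loss-of-signal HIF1A mRNA changes are fitted against a DMSO baseline. HepaRG cultures receive eight concentrations, highest 100 uM, for 48 h in serum-free induction medium with 0.5% DMSO.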

Read-out in experiment [16]: Glutathione S-transferase M3 (GSTM3), GSTM3 (gene 2947)
Description: LTEA_HepaRG_GSTM3: Life Technologies and Expression Analysis (LTEA) Assay for Glutathione S-transferase M3 (GSTM3) using HepaRG (AID 2283501). In outline: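 qRT-PCR read-out of GSTM3 transcript, normalized to three housekeeping genes, from human HepaRG cells after 48 h chemical exposure. Eight-point half-log series, top 100 uM, 0.5% DMSO vehicle; gain or loss fitted relative to DMSO baseline.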

Cytochrome P450 3A4 (Homo sapiens), sequence (P08684 whole entry, looked up): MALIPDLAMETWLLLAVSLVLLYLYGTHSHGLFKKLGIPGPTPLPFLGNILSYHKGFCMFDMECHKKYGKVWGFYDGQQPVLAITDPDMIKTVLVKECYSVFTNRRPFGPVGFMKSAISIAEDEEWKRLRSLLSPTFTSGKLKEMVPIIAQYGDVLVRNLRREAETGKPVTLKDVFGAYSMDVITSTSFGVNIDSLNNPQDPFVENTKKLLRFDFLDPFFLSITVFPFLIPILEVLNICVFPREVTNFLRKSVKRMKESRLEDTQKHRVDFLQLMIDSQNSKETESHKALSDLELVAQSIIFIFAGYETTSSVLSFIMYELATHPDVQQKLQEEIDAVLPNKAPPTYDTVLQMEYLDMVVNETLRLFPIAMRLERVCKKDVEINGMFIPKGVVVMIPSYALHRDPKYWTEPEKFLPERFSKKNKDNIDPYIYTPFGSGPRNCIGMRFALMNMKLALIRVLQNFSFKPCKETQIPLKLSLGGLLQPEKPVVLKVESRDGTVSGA
Hypoxia-inducible factor 1-alpha (Homo sapiens), sequence (Q16665 whole entry, looked up): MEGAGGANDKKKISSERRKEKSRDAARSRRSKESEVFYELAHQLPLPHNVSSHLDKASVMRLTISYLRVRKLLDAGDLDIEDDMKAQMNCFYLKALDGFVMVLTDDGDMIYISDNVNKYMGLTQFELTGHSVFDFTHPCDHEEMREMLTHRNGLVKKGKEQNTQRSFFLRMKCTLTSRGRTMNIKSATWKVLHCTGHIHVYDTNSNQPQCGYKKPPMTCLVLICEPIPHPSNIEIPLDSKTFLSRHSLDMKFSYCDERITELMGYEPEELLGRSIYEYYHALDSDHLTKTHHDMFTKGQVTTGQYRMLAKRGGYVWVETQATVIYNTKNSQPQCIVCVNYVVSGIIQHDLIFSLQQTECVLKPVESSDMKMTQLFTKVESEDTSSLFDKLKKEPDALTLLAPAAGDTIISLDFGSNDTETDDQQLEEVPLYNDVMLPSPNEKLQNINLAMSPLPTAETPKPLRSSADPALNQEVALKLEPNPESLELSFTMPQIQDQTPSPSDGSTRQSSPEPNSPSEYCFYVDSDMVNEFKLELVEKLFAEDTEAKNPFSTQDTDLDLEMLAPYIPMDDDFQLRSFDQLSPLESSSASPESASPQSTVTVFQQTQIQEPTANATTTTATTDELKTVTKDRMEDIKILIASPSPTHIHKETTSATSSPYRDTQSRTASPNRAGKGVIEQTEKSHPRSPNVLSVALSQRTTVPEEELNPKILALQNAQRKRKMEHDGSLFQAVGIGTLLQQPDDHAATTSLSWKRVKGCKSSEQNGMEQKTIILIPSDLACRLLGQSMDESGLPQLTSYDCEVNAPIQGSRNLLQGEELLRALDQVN
Cytochrome P450 3A7 (Homo sapiens), sequence (P24462 whole entry, looked up): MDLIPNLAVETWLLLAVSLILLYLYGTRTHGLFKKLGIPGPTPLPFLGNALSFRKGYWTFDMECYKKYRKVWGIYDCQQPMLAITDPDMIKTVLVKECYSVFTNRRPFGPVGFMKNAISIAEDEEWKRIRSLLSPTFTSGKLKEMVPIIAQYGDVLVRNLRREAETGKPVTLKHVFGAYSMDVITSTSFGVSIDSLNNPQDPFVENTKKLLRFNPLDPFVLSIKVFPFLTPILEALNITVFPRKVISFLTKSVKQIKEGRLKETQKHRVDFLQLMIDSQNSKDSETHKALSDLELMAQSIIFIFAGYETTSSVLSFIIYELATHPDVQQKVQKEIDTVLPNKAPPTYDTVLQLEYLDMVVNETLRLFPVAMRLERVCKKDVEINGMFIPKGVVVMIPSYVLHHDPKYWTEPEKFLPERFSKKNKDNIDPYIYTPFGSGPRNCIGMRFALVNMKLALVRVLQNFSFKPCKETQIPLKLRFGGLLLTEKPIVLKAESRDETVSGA

Turning to `OCCOCCO`, the outcome (in the experiment with CYP2C9 (gene 1559); with CYP2E1 (gene 1571); with CYP4A11 (gene 1579); in experiment [1]; in experiment [2]; in experiment [3]) was inactive. The outcome (in experiment [4]; in experiment [5]; in experiment [6]; with CYP3A5 (gene 1577); in [7]; in experiment [8]) was inactive. Also, the compound was classed as inactive in experiment [9], in [10], in experiment [11], in experiment [12], in [13] and in experiment [14]. Besides, the compound was classed as inactive in [15].
Turning to `O=[N+]([O-])C(Br)(CO)CO`, the compound was classed as inactive (with CYP2C9 (gene 1559); with CYP2E1 (gene 1571); in the experiment with CYP4A11 (gene 1579); in experiment [1]; in experiment [2]; in [3]). In addition, the compound was classed as inactive (in experiment [4]; in experiment [5]; with CYP3A5 (gene 1577); in [7]; in experiment [8]; in experiment [9]). Moreover, the outcome in experiment [10], in experiment [11], in experiment [12], in experiment [13], in [16] and in experiment [14] was inactive.
For `CO[C@@H]1[C@H](OC(=O)NC(=O)CCl)CC[C@]2(CO2)[C@H]1[C@@]1(C)O[C@@H]1CC=C(C)C`, the compound was called inactive (in the experiment with CYP2C9 (gene 1559); with CYP2E1 (gene 1571); in the experiment with CYP4A11 (gene 1579); in experiment [1]; in experiment [2]; in [3]). For the same compound, the compound was called inactive (in experiment [4]; in experiment [5]; with CYP3A5 (gene 1577); in experiment [8]; in experiment [9]; in [10]). In addition, the compound was called inactive in experiment [11], in experiment [12], in experiment [13], in experiment [16], in [14] and in [15]. Further, the half-maximal activity concentration (AC50) in experiment [7] was 1960 nM (active).
